The structures appear in SMILES notation. Hit rate of the full screen: of about 39,000 compounds, about 1,500 (3.8%) were called active. The entries come from a sample that favours actives as a whole.

For this assay, the system named is HSkMC (human skeletal muscle cells). In words: cytotoxicity call (relative viability < 0.9). The following applies: 10 µM.
`O=C(O)[C@H]1C[C@@H](CP(=O)(O)O)CCN1`: the cytotoxicity call is “inactive”.

Regarding `CNC(=O)C[C@@H]1CC[C@@H]2[C@H](COC[C@H](O)CN2C(=O)c2ccccn2)O1`, the cytotoxicity call was “inactive”. For `C[C@@H]1CCCCO[C@@H](CN(C)Cc2ccc(C(F)(F)F)cc2)[C@H](C)CN([C@H](C)CO)C(=O)c2cc(NC(=O)Nc3ccccc3)ccc2O1` the value was “active”. The value for `CC(C)(Sc1cc(C(C)(C)C)c(O)c(C(C)(C)C)c1)Sc1cc(C(C)(C)C)c(O)c(C(C)(C)C)c1` [listing 1 of 2 here] was “inactive”; that for `Cl.Clc1ccc2c(c1)CCc1cccnc1C2=C1CCNCC1` was “inactive”. As for `COc1ccc(CN(C)C[C@@H]2OCCCC[C@H](C)Oc3ccc(NC(=O)Nc4cccc5ccccc45)cc3C(=O)N([C@@H](C)CO)C[C@@H]2C)cc1`, the cytotoxicity call was “active”. On to `COc1ccc(CN(C)C[C@@H]2Oc3ccc(NS(=O)(=O)c4cn(C)cn4)cc3C(=O)N([C@@H](C)CO)C[C@H]2C)cc1`, for which the cytotoxicity call is “inactive”. For `CS(=O)(=O)N1C[C@H]2COC[C@@]2(C(=O)NCc2ccccn2)C1` the value was “inactive”; for `CCS(=O)(=O)N1CC[C@H]2[C@H](CC1)S(=O)(=O)CCN2C(=O)c1ccccc1`, “inactive”; for `C[C@H]1CN([C@@H](C)CO)C(=O)Cc2cc(NC(=O)Cc3ccccc3)ccc2O[C@@H]1CN(C)Cc1ccc(C(F)(F)F)cc1`, “active”. As to `Cc1noc(C)c1NC(=O)Nc1ccc2c(c1)C(=O)N([C@H](C)CO)C[C@@H](C)[C@H](CN(C)C(=O)Nc1cccc3ccccc13)OCCCC[C@@H](C)O2`, the cytotoxicity call is “inactive”. The value for `Cc1ccc(S(=O)(=O)Nc2ccc3c(c2)C(=O)N([C@H](C)CO)C[C@H](C)[C@H](CN(C)Cc2ccc(C(F)(F)F)cc2)OCCCC[C@@H](C)O3)cc1` was “inactive”; that for `CC(=O)Oc1cc2c(c(C)c1OC(C)=O)CC=C1[C@@]2(C)CC[C@@]2(C)[C@H]3C[C@](C)(C(=O)O)CC[C@]3(C)CC[C@]12C` was “active”; that for `CO[C@H]1CN(C)C(=O)c2ccc(NS(=O)(=O)c3cn(C)cn3)cc2OC[C@@H](C)N(CC2CC2)C[C@@H]1C` was “inactive”. For `O=C(N[C@@H](c1ccc(-c2ccccc2)cc1)c1cnccn1)C1CCN(CCOc2ccc(F)cc2)CC1` the value was “inactive”. As for `CC(C)(Sc1cc(C(C)(C)C)c(O)c(C(C)(C)C)c1)Sc1cc(C(C)(C)C)c(O)c(C(C)(C)C)c1` [listing 2 of 2 here], the cytotoxicity call is “inactive”. As for `COc1ccc(NC(=O)Nc2ccc3c(c2)C(=O)N([C@H](C)CO)C[C@@H](C)[C@@H](CN(C)Cc2ccc(C(F)(F)F)cc2)OCCCC[C@@H](C)O3)cc1`, the cytotoxicity call is “active”. The value for `COCC(=O)N(C)C[C@H]1Oc2cc(C#CC(C)(C)O)ccc2S(=O)(=O)N([C@@H](C)CO)C[C@H]1C` was “inactive”; that for `C[C@@H]1CN([C@H](C)CO)C(=O)c2cc(NC(=O)Nc3ccc(F)cc3)ccc2O[C@@H](C)CCCCO[C@@H]1CN(C)Cc1ccccc1` was “inactive”. For the compound `COc1ccc(C[C@H]2c3cc(OC)c(OC)cc3CC[N@+]2(C)CCC(=O)OCCCCCOC(=O)CC[N@+]2(C)CCc3cc(OC)c(OC)cc3[C@@H]2Cc2ccc(OC)c(OC)c2)cc1OC`, the cytotoxicity call was “inactive”. For `O=C(Nc1ccc(Oc2ccc(Cl)cc2)c(Cl)c1)c1cc(I)cc(I)c1O` the value was “active”; for `Cc1ccc(S(=O)(=O)Nc2ccc3c(c2)C(=O)N([C@@H](C)CO)C[C@H](C)[C@@H](CN(C)Cc2ccc(Cl)c(Cl)c2)O3)cc1`, “active”; for `C[C@H]1CN([C@@H](C)CO)C(=O)c2cccc(NC(=O)Nc3ccc4c(c3)OCO4)c2O[C@@H]1CN(C)Cc1ccc(-c2ccccc2)cc1`, “inactive”. For `COc1ccc(S(=O)(=O)N(C)C[C@@H]2Oc3ccc(NS(=O)(=O)c4c(C)noc4C)cc3C(=O)N([C@H](C)CO)C[C@@H]2C)cc1` the value was “inactive”; for `CN1N=C2CCN(C(=O)[C@@H](COCc3ccccc3)NC(=O)C(C)(C)N)C[C@@]2(Cc2ccccc2)C1=O`, “inactive”; for `Cc1ccc(S(=O)(=O)Nc2ccc3c(c2)C(=O)N([C@H](C)CO)C[C@@H](C)[C@@H](CN(C)C(=O)Nc2cccc4ccccc24)O3)cc1`, “inactive”. For `C[C@H](CO)N1C[C@H](C)[C@H](CN(C)Cc2ccc(-c3ccccc3)cc2)Oc2ccc(NS(=O)(=O)c3ccc(F)cc3)cc2C1=O` the value was “inactive”. Turning to `C[C@@H]1CN([C@@H](C)CO)C(=O)c2cc(NC(=O)Nc3cccc4ccccc34)ccc2O[C@@H]1CN(C)C(=O)Nc1cccc2ccccc12`, the cytotoxicity call was “active”. For `O=C(C[C@H]1C[C@@H]2c3cc(NC(=O)c4ccc5c(c4)OCO5)ccc3O[C@@H]2[C@@H](CO)O1)NCc1ccc(Oc2ccccc2)cc1` the value was “inactive”; for `COc1ccc(NC(=O)N(C)C[C@@H]2Oc3ncc(C#CCN(C)C)cc3C(=O)N([C@H](C)CO)C[C@@H]2C)cc1`, “inactive”; for `C=CCNC(=O)[C@H]1[C@@H]2C(=O)O[C@@H](c3ccccc3)[C@@H](c3ccccc3)N2[C@@H](c2ccccc2OCCO)[C@]12C(=O)N(C(=O)OCCOC)c1ccc(C#CC3(O)CCCCCC3)cc12`, “inactive”. For `COc1ccc(CN(C)C[C@@H]2OCCCC[C@@H](C)Oc3ccc(NC(=O)Nc4cccc5ccccc45)cc3C(=O)N([C@@H](C)CO)C[C@@H]2C)cc1` the value was “inactive”. For `COc1ccccc1C#Cc1cnc2c(c1)C(=O)N([C@H](C)CO)C[C@@H](C)[C@@H](CN(C)S(=O)(=O)c1cn(C)cn1)O2` the value was “inactive”. As for `COc1ccc(S(=O)(=O)Nc2ccc3c(c2)CC(=O)N([C@@H](C)CO)C[C@@H](C)[C@H](CN(C)S(C)(=O)=O)O3)cc1`, the cytotoxicity call was “inactive”. The value for `Cc1ccc(S(=O)(=O)Nc2ccc3c(c2)C(=O)N([C@H](C)CO)C[C@H](C)[C@@H](CN(C)Cc2ccc(Cl)c(Cl)c2)O3)cc1` was “inactive”. For `Clc1ccc(C(Cn2ccnc2)OCc2ccsc2Cl)c(Cl)c1` (stereo not drawn) the value was “inactive”; for `C[C@H]1CN([C@@H](C)CO)C(=O)c2cccc(NS(=O)(=O)c3ccc(Cl)cc3)c2O[C@H]1CN(C)C(=O)Nc1ccc(C(F)(F)F)cc1`, “active”.

With `C[C@H]1CN([C@@H](C)CO)C(=O)c2cccc(NC(=O)c3ccc(-c4nccs4)cc3)c2O[C@H]1CN(C)C(=O)Nc1ccc(C(F)(F)F)cc1`, the cytotoxicity call was “inactive”. For `Cc1noc(C)c1NC(=O)Nc1cccc2c1O[C@@H](CN(C)C(=O)NC(C)C)[C@H](C)CN([C@H](C)CO)C2=O` the value was “inactive”; for `CC(=O)NC[C@H]1CN(c2ccc(N3CCN(C(=O)CO)CC3)c(F)c2)C(=O)O1`, “inactive”; for `C[C@H]1CN([C@@H](C)CO)C(=O)Cc2cc(NC(=O)CCCCCC(=O)Nc3ccccc3N)ccc2O[C@@H]1CN(C)Cc1ccc(C(F)(F)F)cc1`, “inactive”. For `COc1ccc(NC(=O)Nc2ccc3c(c2)C(=O)N([C@H](C)CO)C[C@@H](C)[C@H](CN(C)Cc2ccc(C(F)(F)F)cc2)OCCCC[C@@H](C)O3)cc1` the value was “inactive”; for `C[C@@H]1CN([C@@H](C)CO)C(=O)c2cc(NC(=O)Nc3ccc(C(F)(F)F)cc3)ccc2O[C@@H]1CN(C)C(=O)Nc1ccc(F)cc1`, “active”; for `COCC(=O)N1CC[C@]2(CC1)CN(Cc1cccc(c1)OC)[C@H](CO)c1c2c2ccc(cc2n1C)OC`, “inactive”. For `C[C@H](CO)N1C[C@H](C)[C@@H](CN(C)S(=O)(=O)c2ccccc2F)Oc2cc(-c3ccncc3)ccc2S1(=O)=O` the value was “inactive”. Regarding `Cc1noc(C)c1NC(=O)Nc1ccc2c(c1)C(=O)N([C@@H](C)CO)C[C@@H](C)[C@@H](CN(C)C(=O)C1CCCCC1)OCCCC[C@@H](C)O2`, the cytotoxicity call is “inactive”. For `COc1cccc(OCc2ccc(Cn3nc(NC(=O)NCc4ccc(F)cc4)c4ccccc43)cc2)c1` the value was “inactive”; for `Clc1cccn2nnnc12`, “inactive”; for `O=C1O[C@@H](c2ccccc2)[C@@H](c2ccccc2)N2[C@@H](c3ccc(OCCO)cc3)[C@]3(C(=O)Nc4ccc(C#CC5(O)CCCCCC5)cc43)[C@@H](C(=O)Nc3nc4ccccc4s3)[C@H]12`, “inactive”. For `O=C(C[C@@H]1CC[C@@H]2NC[C@@H](O)COC[C@H]2O1)NCCN1CCCC1` the value was “inactive”.

On to `COCC(=O)N1C[C@@H](C)[C@@H](OC)CN(C)C(=O)c2ccc(NC(=O)Nc3cccc(F)c3)cc2OC[C@@H]1C`, for which the cytotoxicity call was “inactive”. The value for `C[C@H](CO)N1C[C@H](C)[C@H](CN(C)S(=O)(=O)c2ccc(F)cc2)Oc2c(NC(=O)Nc3cccc4ccccc34)cccc2C1=O` was “active”; that for `CC(C)(C)OC(=O)C[C@@H]1CC=CC[C@@H](CC(=O)N[C@@H](CO)Cc2ccccc2)C(=O)N[C@@H](C(C)(C)C)COC1=O` was “inactive”; that for `COc1ccccc1C#Cc1ccc2c(c1)O[C@H](CN(C)Cc1cncnc1)[C@@H](C)CN([C@@H](C)CO)S2(=O)=O` was “inactive”. The value for `CN1CCCN=C1C=Cc1cccc(O)c1.O=C(O)c1cc2ccccc2c(Cc2c(O)c(C(=O)O)cc3ccccc23)c1O` was “inactive”; that for `C[C@@H]1CCCCO[C@@H](CN(C)C(=O)Cc2ccccc2)[C@@H](C)CN([C@H](C)CO)C(=O)c2cc(NC(=O)c3ccccc3)ccc2O1` was “inactive”.

As to `COc1ccc(CN(C)C[C@@H]2OCCCC[C@@H](C)Oc3ccc(NC(=O)Nc4ccccc4)cc3C(=O)N([C@@H](C)CO)C[C@@H]2C)cc1`, the cytotoxicity call is “inactive”. The value for `C[C@@H]1CCCCO[C@@H](CN(C)C(=O)C2CCCCC2)[C@H](C)CN([C@@H](C)CO)C(=O)c2cc(NC(=O)Nc3ccc(C(F)(F)F)cc3)ccc2O1` was “inactive”; that for `COc1ccc(CN(C)C[C@H]2OCCCC[C@@H](C)Oc3ccc(NC(=O)Nc4cccc5ccccc45)cc3C(=O)N([C@@H](C)CO)C[C@@H]2C)cc1` was “inactive”. `COc1ccc2c3c([nH]c2c1)[C@H](CO)N(C[C@]13CN(CCc2ccccc2)C1)C(=O)CN1CCOCC1`: the cytotoxicity call was “inactive”.

Source of the values: the antibiotic and cytotoxicity screens of Wong et al. (2023).
